Source: PubChem BioAssay AID1159580 (chemical genetic matrix, 2015)
Among all 5,500 compounds or so, about 2,000 (36%) were called active. Roughly 18% stayed inconclusive and do not appear here. Cut-off read from the data, not from the text of the source: active = normalized growth mostly below about 0.91 (no sharp cut-off); inconclusive = no clear call, values can overlap the other calls; inactive = mostly above about 0.92. This is one part of the list.

Assay: chemical genetic growth profiling, strain panel (AID 1159580);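 note: tested at 20 µM; growth read once vehicle control cultures reached saturation at 30 °C; 1 = growth at the plate median or of vehicle wells; lower values mean less growth of the strain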
Conditions: growth OD

Measured: normalized growth

CC(C)CCCC(C)C1CCC2C3=CC[C@H]4C[C@@H](O)CC[C@]4(C)C3CC[C@@]21C (some centres not stated)
inactive: S. cerevisiae deletion strains, locus YJR066W, strain TOR1, active compounds read low 0.943 | S. cerevisiae deletion strains, locus YJR075W, strain HOC1, active compounds read low 0.995 | S. cerevisiae deletion strains, locus YKL009W, strain mrt4, active compounds read low 0.997 | S. cerevisiae deletion strains, locus YKL068W, active compounds read low 1 | S. cerevisiae deletion strains, locus YKL085W, strain MDH1 (second series), active compounds read low 0.988 | S. cerevisiae deletion strains, locus YKL085W, strain MDH1, active compounds read low 0.988 | S. cerevisiae deletion strains, locus YKL160W, strain elf1, active compounds read low 0.964 | S. cerevisiae deletion strains, locus YKR001C, strain vps1, active compounds read low 0.983 | S. cerevisiae deletion strains, locus YKR026C, strain gcn3, active compounds read low 0.999 | S. cerevisiae deletion strains, locus YKR091W, strain srl3, active compounds read low 0.967 | S. cerevisiae deletion strains, locus YLL001W, strain dnm1, active compounds read low 0.988 | S. cerevisiae deletion strains, locus YLL026W, active compounds read low 0.988 | S. cerevisiae deletion strains, locus YLL041C, strain sdh2, active compounds read low 0.975 | S. cerevisiae deletion strains, locus YLR027C, strain aat2, active compounds read low 0.982 | S. cerevisiae deletion strains, locus YLR039C, strain RIC1, active compounds read low 0.828 | S. cerevisiae deletion strains, locus YLR058C, strain SHM2, active compounds read low 1.02 | S. cerevisiae deletion strains, locus YLR102C, strain apc9, active compounds read low 0.99 | S. cerevisiae deletion strains, locus YLR113W, strain HOG1, active compounds read low 1.03 | S. cerevisiae deletion strains, locus YLR221C, strain rsa3, active compounds read low 0.946 | S. cerevisiae deletion strains, locus YLR258W, strain gsy2, active compounds read low 1 | S. cerevisiae deletion strains, locus YLR262C, strain YPT6 (second series), active compounds read low 0.859 | S. cerevisiae deletion strains, locus YLR262C, strain YPT6, active compounds read low 0.816 | S. cerevisiae deletion strains, locus YLR268W, strain sec22, active compounds read low 0.978 | S. cerevisiae deletion strains, locus YLR320W, strain mms22, active compounds read low 0.952 | S. cerevisiae deletion strains, locus YLR330W, strain CHS5, active compounds read low 1.04 | S. cerevisiae deletion strains, locus YLR342W, strain FKS1 (second series), active compounds read low 1.04 | S. cerevisiae deletion strains, locus YLR342W, strain FKS1, active compounds read low 0.994 | S. cerevisiae deletion strains, locus YLR357W, strain rsc2, active compounds read low 1.04 | S. cerevisiae deletion strains, locus YLR370C, strain arc18, active compounds read low 0.964 | S. cerevisiae deletion strains, locus YLR371W, strain rom2, active compounds read low 0.998 | S. cerevisiae deletion strains, locus YLR384C, strain iki3, active compounds read low 0.985 | S. cerevisiae deletion strains, locus YLR418C, strain cdc73, active compounds read low 0.943 | S. cerevisiae deletion strains, locus YML016C, strain PPZ1, active compounds read low 1.01 | S. cerevisiae deletion strains, locus YML032C, strain rad52, active compounds read low 1 | S. cerevisiae deletion strains, locus YML120C, strain ndi1, active compounds read low 0.965 | S. cerevisiae deletion strains, locus YML124C, strain tub3, active compounds read low 0.996 | S. cerevisiae deletion strains, locus YMR058W, strain fet3, active compounds read low 0.965 | S. cerevisiae deletion strains, locus YMR078C, strain ctf18, active compounds read low 0.989 | S. cerevisiae deletion strains, locus YMR125W, strain sto1, active compounds read low 1 | S. cerevisiae deletion strains, locus YMR129W, active compounds read low 0.992 | S. cerevisiae deletion strains, locus YMR205C, strain PFK2, active compounds read low 1 | S. cerevisiae deletion strains, locus YMR223W, strain ubp8, active compounds read low 0.99 | S. cerevisiae deletion strains, locus YMR231W, strain pep5, active compounds read low 0.991 | S. cerevisiae deletion strains, locus YMR263W, strain SAP30, active compounds read low 1.03 | S. cerevisiae deletion strains, locus YMR307W, strain GAS1, active compounds read low 1.05 | S. cerevisiae deletion strains, locus YNL067W, strain RPL9B, active compounds read low 0.991 | S. cerevisiae deletion strains, locus YNL071W, strain lat1, active compounds read low 0.932 | S. cerevisiae deletion strains, locus YNL183C, strain NPR1, active compounds read low 0.939 | S. cerevisiae deletion strains, locus YNL209W, strain ssb2, active compounds read low 0.987 | S. cerevisiae deletion strains, locus YNL233W, strain BNI4, active compounds read low 0.984 | S. cerevisiae deletion strains, locus YNL248C, strain rpa49, active compounds read low 0.922 | S. cerevisiae deletion strains, locus YNL250W, strain rad50, active compounds read low 0.999 | S. cerevisiae deletion strains, locus YNL271C, strain bni1, active compounds read low 0.994 | S. cerevisiae deletion strains, locus YNL298W, strain CLA4, active compounds read low 0.985 | S. cerevisiae deletion strains, locus YNL307C, strain MCK1, active compounds read low 0.996 | S. cerevisiae deletion strains, locus YNL322C, strain KRE1 (second series), active compounds read low 0.98 | S. cerevisiae deletion strains, locus YNR049C, strain mso1, active compounds read low 0.982 | S. cerevisiae deletion strains, locus YNR052C, strain pop2, active compounds read low 0.984 | S. cerevisiae deletion strains, locus YOL012C, strain htz1 0.805 | S. cerevisiae deletion strains, locus YOL147C, strain pex11, active compounds read low 0.994 | S. cerevisiae deletion strains, locus YOR001W, strain rrp6, active compounds read low 0.946 | S. cerevisiae deletion strains, locus YOR061W, strain CKA2, active compounds read low 1.01 | S. cerevisiae deletion strains, locus YOR069W, strain VPS5, active compounds read low 1.01 | S. cerevisiae deletion strains, locus YOR070C, strain gyp1, active compounds read low 0.985 | S. cerevisiae deletion strains, locus YOR080W, strain dia2, active compounds read low 0.981 | S. cerevisiae deletion strains, locus YOR083W, strain WHI5, active compounds read low 0.947 | S. cerevisiae deletion strains, locus YOR106W, strain vam3, active compounds read low 0.935 | S. cerevisiae deletion strains, locus YOR136W, strain idh2, active compounds read low 0.993 | S. cerevisiae deletion strains, locus YOR144C, strain elg1, active compounds read low 0.998 | S. cerevisiae deletion strains, locus YOR184W, strain ser1, active compounds read low 0.969 | S. cerevisiae deletion strains, locus YOR231W, strain MKK1, active compounds read low 0.976 | S. cerevisiae deletion strains, locus YOR265W, strain rbl2, active compounds read low 0.985 | S. cerevisiae deletion strains, locus YOR270C, strain vph1, active compounds read low 0.794 | S. cerevisiae deletion strains, locus YOR290C, strain snf2, active compounds read low 1.01 | S. cerevisiae deletion strains, locus YOR316C, strain cot1, active compounds read low 0.988 | S. cerevisiae deletion strains, locus YPL051W, strain arl3, active compounds read low 0.951 | S. cerevisiae deletion strains, locus YPL078C, strain atp4, active compounds read low 0.925 | S. cerevisiae deletion strains, locus YPL106C, strain sse1, active compounds read low 1.03 | S. cerevisiae deletion strains, locus YPL240C, strain hsp82, active compounds read low 0.97 | S. cerevisiae deletion strains, locus YPL241C, strain CIN2, active compounds read low 1.01 | S. cerevisiae deletion strains, locus YPL256C, strain CLN2, active compounds read low 1 | S. cerevisiae deletion strains, locus YPR119W, strain clb2, active compounds read low 0.99 | S. cerevisiae deletion strains, locus YPR141C, strain kar3, active compounds read low 0.994 | S. cerevisiae deletion strains, locus YPR163C, strain tif3, active compounds read low 0.994 | S. cerevisiae deletion strains, locus YPR167C, strain met16, active compounds read low 1.01 | S. cerevisiae deletion strains, strain wtn01, active compounds read low 0.97 | S. cerevisiae strains, strain wild type, active compounds read low 1.04
